Data from the supplement of paper PMC10849652.
Of roughly 7,900 targets only a part is listed; those with a hit were picked by preference. About 0.6% of all pairs of compound and target were hits. Values without a mark were called inactive.

Columns and labels:
Experiment in all cases: log2 fold change, soluble protein after heating vs DMSO (PISA); higher = thermal stabilisation; K562 cells, 10 uM, 30 min; active = over 0.2 and 3.5 SD of the protein, either way, in both replicates (recomputed)
erlotinib = compound: C#Cc1cccc(Nc2ncnc3cc(OCCOC)c(OCCOC)cc23)c1 [erlotinib]
Outline: (§1)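 Quantification of soluble protein used TMTpro 16plex LC-MS/MS, with channel sums equalised. Samples were the supernatant after 21,000xg for 90 min of pooled aliquots from K562 cells (2×10^6 cells/mL) treated with 10 μM compound for 30 min, heated for 3 min over 48°C-58°C, and extracted in PBS with 0.5% NP-40 at 4°C. Values, from duplicates, describe thermal stability against control samples on a log2 fold-change scale.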

[1] = compound: C/C(=N\NC(=O)C1=CC(=CC=C1)S(=O)(=O)N2CCOCC2)/C3=C(C=CC(=C3)Cl)O
Outline: as §1

[2] = compound: C1=CC(=C(C=C1Cl)C2=NC3=NC=CN=C3C(=N2)NC4=CC=NC=C4)F
Outline: as §1

[3] = compound: C1=CC(=CC=C1C2=NC3=C(N2)C=C(C=C3)C(=O)N)OC4=CC=C(C=C4)Cl
Outline: as §1

[4] = compound: C1=CC2=C(C=CC(=C2)/C=C\3/C(=O)NC(=NCC4=CC=CS4)S3)N=C1
Outline: as §1

[5] = compound: C1=CC2=NC=CN=C2C=C1/C=C/3\C(=O)NC(=O)S3
Outline: as §1

[6] = compound: C1=CC=C(C=C1)C2=NC(=C(N2)C3=CC=NC=C3)C4=CC(=C(C=C4)Cl)O
Outline: as §1

[7] = compound: C1=CC=C2C(=C1)C3=NNC4=CC=CC(=C43)C2=O
Outline: as §1

[8] = compound: C1CCN(C1)C(=O)NC2=CC=CC(=C2)NC3=NC=C(C(=N3)NCCC4=CN=CN4)Br
Outline: as §1

[9] = compound: C1CN(CCC1(CC2=CC=C(C=C2)Cl)N)C3=NC=NC4=C3C=CN4
Outline: as §1

IRAK-1-4 Inhibitor I = compound: C1COCCN1CCN2C3=CC=CC=C3N=C2NC(=O)C4=CC(=CC=C4)[N+](=O)[O-] [IRAK-1-4 Inhibitor I]
Outline: as §1

ibrutinib = compound: C=CC(=O)N1CCC[C@@H](n2nc(-c3ccc(Oc4ccccc4)cc3)c3c(N)ncnc32)C1 [ibrutinib]
Outline: as §1

[10] = compound: CC(=O)c1cnc2ccc(-c3cc(Cl)c(O)c(Cl)c3)nc2c1N[C@H]1CC[C@H](CN(C)C)CC1
Outline: as §1

ralimetinib = compound: CC(C)(C)Cn1c(N)nc2ccc(-c3[nH]c(C(C)(C)C)nc3-c3ccc(F)cc3)nc21 [ralimetinib]
Outline: as §1

[11] = compound: CC(C)(O)CC(=O)NCCn1ccc2ncnc(Nc3ccc(Oc4cccc(C(F)(F)F)c4)c(Cl)c3)c21
Outline: as §1

[12] = compound: CC(C)C1=C2N=C(C=C(N2N=C1)NCC3=CC=CC=C3)NCCCCCCN
Outline: as §1

[13] = compound: CC(C)C[C@@H](C=O)NC(=O)[C@H](CC(C)C)NC(=O)[C@H](CC(C)C)NC(=O)OCc1ccccc1
Outline: as §1

pinometostat = compound: CC(C)N(C[C@H]1O[C@@H](n2cnc3c(N)ncnc32)[C@H](O)[C@@H]1O)[C@H]1C[C@@H](CCc2nc3cc(C(C)(C)C)ccc3[nH]2)C1 [pinometostat]
Outline: as §1

[14] = compound: CC1=C(C(CC(=O)N1)C2=CC=C(C=C2)C(F)(F)F)C(=O)NC3=C(C=C4C(=C3)C=NN4)F
Outline: as §1

[15] = compound: CC1=C(C2=C(C=C1)C(=O)C3=CC=CC=C3N2CCCN)C
Outline: as §1

Sequence of UniProt Q86WV6 (Q86WV6 whole entry, looked up): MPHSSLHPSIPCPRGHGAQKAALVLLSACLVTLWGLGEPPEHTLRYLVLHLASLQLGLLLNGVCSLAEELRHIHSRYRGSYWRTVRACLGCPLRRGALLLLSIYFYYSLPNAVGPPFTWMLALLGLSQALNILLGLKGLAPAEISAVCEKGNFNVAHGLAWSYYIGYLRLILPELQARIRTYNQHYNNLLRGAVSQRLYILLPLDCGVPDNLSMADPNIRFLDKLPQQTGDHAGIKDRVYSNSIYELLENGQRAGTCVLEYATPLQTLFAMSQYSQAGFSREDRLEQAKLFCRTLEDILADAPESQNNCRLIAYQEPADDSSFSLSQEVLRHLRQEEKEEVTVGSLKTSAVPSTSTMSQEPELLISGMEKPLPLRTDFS
Sequence of UniProt Q96HV5 (Q96HV5 whole entry, looked up): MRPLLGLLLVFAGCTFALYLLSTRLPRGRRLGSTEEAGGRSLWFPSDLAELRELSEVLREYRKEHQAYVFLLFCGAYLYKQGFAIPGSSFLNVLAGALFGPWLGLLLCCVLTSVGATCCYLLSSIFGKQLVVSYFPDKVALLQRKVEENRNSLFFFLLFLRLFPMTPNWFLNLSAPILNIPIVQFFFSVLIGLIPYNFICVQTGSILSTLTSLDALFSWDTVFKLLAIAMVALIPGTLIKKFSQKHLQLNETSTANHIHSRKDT
Sequence of UniProt O75691 (O75691 whole entry, looked up): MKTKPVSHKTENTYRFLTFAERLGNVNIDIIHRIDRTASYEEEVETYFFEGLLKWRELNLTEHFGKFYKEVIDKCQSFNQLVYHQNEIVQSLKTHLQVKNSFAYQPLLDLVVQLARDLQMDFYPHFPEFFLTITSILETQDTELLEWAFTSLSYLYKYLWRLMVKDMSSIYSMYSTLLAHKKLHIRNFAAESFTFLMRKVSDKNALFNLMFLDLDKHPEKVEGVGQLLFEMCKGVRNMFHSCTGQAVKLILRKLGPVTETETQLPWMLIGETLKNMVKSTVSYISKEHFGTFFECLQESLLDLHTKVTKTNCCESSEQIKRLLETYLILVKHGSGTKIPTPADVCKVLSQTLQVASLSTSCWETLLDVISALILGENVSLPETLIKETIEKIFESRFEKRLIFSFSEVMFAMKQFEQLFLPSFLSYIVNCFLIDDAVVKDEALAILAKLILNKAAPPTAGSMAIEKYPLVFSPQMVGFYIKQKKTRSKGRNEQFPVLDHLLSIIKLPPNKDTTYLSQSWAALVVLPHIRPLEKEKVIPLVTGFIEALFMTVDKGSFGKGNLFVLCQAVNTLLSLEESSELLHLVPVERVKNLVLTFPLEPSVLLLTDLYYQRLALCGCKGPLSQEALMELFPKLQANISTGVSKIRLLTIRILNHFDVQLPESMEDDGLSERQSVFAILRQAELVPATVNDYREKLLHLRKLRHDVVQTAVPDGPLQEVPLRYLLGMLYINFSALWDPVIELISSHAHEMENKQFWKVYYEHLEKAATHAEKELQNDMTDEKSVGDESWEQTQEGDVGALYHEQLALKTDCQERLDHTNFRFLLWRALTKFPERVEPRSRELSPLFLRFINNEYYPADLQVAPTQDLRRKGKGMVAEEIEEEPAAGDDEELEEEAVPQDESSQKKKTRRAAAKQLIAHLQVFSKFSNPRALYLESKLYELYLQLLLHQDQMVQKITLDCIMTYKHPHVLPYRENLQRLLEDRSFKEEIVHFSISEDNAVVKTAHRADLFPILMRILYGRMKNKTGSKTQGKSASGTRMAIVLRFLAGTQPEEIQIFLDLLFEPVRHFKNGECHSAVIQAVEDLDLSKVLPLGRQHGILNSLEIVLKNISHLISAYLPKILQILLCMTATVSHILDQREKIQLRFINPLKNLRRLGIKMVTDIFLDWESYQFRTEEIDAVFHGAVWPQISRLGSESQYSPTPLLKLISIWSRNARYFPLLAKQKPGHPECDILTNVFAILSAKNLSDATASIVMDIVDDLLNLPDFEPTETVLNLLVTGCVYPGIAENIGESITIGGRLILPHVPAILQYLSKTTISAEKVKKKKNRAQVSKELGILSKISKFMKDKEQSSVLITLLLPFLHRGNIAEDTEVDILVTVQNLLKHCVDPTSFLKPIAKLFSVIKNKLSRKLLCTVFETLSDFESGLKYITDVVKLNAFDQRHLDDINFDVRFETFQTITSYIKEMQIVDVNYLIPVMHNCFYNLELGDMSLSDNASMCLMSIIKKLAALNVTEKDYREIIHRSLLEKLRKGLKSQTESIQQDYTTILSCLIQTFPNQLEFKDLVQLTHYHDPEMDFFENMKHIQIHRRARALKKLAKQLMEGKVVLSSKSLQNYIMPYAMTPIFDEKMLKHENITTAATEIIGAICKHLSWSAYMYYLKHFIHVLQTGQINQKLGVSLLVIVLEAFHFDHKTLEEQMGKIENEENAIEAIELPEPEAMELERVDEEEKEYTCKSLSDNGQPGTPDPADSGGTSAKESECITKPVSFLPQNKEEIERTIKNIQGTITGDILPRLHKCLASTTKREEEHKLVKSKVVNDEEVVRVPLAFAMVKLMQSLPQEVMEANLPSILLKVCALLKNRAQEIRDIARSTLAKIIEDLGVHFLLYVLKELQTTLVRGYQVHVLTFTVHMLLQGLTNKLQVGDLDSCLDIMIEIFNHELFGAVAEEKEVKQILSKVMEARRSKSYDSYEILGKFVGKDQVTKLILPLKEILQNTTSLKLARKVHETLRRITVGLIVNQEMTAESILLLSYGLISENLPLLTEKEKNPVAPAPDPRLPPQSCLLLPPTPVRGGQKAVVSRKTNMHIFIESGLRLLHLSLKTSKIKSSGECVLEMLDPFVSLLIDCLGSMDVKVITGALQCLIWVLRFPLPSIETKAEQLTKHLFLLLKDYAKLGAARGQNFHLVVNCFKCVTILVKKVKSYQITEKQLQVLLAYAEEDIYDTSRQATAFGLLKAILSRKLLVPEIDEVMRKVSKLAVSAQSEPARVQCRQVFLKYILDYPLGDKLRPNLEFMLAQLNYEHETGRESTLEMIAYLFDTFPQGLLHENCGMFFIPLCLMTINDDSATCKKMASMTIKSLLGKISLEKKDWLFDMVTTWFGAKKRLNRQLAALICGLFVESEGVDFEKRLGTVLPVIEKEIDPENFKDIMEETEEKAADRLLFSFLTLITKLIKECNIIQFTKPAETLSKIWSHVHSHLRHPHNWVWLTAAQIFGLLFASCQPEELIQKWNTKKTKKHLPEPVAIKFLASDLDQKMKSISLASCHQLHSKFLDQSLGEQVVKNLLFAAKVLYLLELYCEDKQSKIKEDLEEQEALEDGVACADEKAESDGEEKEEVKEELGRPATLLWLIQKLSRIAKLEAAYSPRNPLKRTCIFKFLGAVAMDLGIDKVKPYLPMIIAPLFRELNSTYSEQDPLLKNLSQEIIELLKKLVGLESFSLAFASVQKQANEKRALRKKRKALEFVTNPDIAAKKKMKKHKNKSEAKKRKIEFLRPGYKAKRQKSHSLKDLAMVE
Sequence of UniProt Q8IWA0 (Q8IWA0 whole entry, looked up): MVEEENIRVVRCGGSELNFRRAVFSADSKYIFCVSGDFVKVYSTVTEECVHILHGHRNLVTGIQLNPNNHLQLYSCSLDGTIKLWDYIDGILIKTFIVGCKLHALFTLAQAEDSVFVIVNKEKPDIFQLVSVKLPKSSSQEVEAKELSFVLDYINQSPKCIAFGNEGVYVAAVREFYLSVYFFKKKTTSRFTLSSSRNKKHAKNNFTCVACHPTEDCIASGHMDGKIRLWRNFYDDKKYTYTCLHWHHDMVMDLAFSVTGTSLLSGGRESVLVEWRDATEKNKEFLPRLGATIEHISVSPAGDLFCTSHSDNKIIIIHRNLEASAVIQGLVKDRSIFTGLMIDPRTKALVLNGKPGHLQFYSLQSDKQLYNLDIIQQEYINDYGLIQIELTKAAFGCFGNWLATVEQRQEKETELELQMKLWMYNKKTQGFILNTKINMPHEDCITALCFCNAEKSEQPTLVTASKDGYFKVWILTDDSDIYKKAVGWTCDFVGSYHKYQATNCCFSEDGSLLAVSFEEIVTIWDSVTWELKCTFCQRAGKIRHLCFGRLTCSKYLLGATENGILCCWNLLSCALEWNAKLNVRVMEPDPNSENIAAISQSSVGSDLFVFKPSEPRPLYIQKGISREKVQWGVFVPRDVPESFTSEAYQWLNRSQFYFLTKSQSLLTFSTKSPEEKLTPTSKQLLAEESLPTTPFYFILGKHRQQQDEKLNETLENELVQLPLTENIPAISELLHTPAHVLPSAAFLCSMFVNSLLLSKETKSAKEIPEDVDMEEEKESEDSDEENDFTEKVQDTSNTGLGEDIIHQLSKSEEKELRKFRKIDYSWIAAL
Sequence of UniProt O43617 (O43617 whole entry, looked up): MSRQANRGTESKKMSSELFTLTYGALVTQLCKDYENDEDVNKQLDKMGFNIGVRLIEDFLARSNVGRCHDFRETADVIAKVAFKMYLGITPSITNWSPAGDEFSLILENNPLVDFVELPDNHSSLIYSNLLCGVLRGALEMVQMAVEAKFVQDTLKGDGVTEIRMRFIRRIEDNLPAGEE
Sequence of UniProt Q9NQZ2 (Q9NQZ2 whole entry, looked up): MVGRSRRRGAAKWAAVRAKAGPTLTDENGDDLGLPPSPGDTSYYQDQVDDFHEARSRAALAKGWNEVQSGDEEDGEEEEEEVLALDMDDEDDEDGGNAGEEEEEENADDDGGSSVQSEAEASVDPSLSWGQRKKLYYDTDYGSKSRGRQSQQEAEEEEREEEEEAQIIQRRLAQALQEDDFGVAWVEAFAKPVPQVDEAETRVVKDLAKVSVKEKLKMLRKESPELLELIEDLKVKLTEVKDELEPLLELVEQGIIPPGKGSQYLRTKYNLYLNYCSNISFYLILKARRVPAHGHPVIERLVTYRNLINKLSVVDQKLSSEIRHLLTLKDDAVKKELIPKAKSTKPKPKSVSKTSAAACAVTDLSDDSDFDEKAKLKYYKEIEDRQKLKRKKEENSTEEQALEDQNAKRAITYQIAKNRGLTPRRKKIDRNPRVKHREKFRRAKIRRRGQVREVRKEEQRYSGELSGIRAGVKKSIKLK
Sequence of UniProt P61960 (P61960 whole entry, looked up): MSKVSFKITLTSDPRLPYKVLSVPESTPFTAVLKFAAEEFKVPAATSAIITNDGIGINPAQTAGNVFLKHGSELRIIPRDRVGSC

Target | log2 fold change (erlotinib) | log2 fold change [1] | log2 fold change [2] | log2 fold change [3] | log2 fold change [4] | log2 fold change [5] | log2 fold change [6] | log2 fold change [7] | log2 fold change [8] | log2 fold change [9] | log2 fold change (IRAK-1-4 Inhibitor I) | log2 fold change (ibrutinib) | log2 fold change [10] | log2 fold change (ralimetinib) | log2 fold change [11] | log2 fold change [12] | log2 fold change [13] | log2 fold change (pinometostat) | log2 fold change [14] | log2 fold change [15]
TMEM41A (UniProt Q96HV5) | 0.013 | 0.046 | -0.02 | -0.014 | 0.024 | 0.037 | -0.04 | 0.013 | -0.069 | 0.033 | -0.022 | -0.007 | -0.04 | 0.033 | 0.022 | 0.043 | -0.079 | -0.06 | 0.035 | 0.151
UFM1 isoform 2 (UniProt P61960) | -0.132 | 0.108 | 0.06 | 0.14 | 0.07 | 0.032 | – | -0.003 | 0.08 | 0.004 | – | 0.025 | 0.052 | – | 0.018 | -0.013 | – | – | 0.026 | 0.035
USP15 (UniProt Q9Y4E8) | 0.026 | 0.078 | 0.08 | -0.015 | 0.027 | 0.031 | 0 | 0.012 | -0.011 | -0.031 | -0.028 | -0.034 | 0.008 | -0.004 | -0.067 | -0.154 | 0.012 | 0.012 | 0 | -0.019
TMEM173 (UniProt Q86WV6) | 0.028 | 0.018 | -0.012 | -0.078 | 0.068 | 0.019 | -0.044 | -0.032 | 0.02 | -0.05 | 0.018 | -0.105 | 0.009 | 0.067 | -0.047 | -0.006 | 0.005 | 0.012 | 0.009 | 0.088
UTP3 (UniProt Q9NQZ2) | -0.098 | -0.076 | -0.748 | 0.063 | -0.068 | 0 | -0.255 | -0.004 | 0.006 | -0.203 | -0.053 | 0.072 | 0.031 | 0.021 | 0.062 | -0.062 | 0.253 | 0.159 | – | -0.571
TRAPPC3 (UniProt O43617) | -0.032 | 0.102 | 0.025 | -0.001 | 0.021 | 0.069 | -0.047 | -0.018 | 0.008 | -0.077 | 0.03 | -0.032 | -0.056 | -0.083 | -0.033 | -0.105 | 0.001 | -0.029 | 0.031 | 0.008
USP34 (UniProt Q70CQ2) | 0.065 | 0.074 | 0.026 | -0.02 | 0.145 | -0.013 | 0.027 | -0.043 | 0.015 | -0.086 | 0.005 | -0.091 | -0.033 | -0.017 | -0.14 | -0.114 | -0.016 | 0.079 | -0.04 | -0.176
TMEM161A (UniProt Q9NX61) | 0.017 | 0.088 | -0.019 | -0.018 | 0.021 | 0.001 | 0.029 | -0.006 | -0.067 | 0.054 | 0.03 | -0.015 | 0.045 | -0.059 | -0.17 | -0.395 (active) | -0.045 | 0.121 | -0.076 | 0.071
TOM1 (UniProt O60784) | 0.082 | – | 0.193 | -0.037 | – | 0.186 | – | – | 0.022 | -0.097 | 0.058 | 0.093 | – | – | -0.087 | -0.22 | – | -0.032 | – | -0.236
TXNL4B (UniProt Q9NX01) | 0.018 | 0.007 | – | -0.001 | 0.088 | 0.221 | 0.008 | 0.041 | -0.005 | -0.016 | 0.132 | -0.065 | -0.071 | -0.057 | – | -0.02 | 0.074 | -0.053 | 0.026 | 0.067
WARS1 (UniProt G3V227) | – | -0.08 | 0.018 | – | -0.159 | 0.093 | – | -0.178 | 0.098 | -0.089 | – | 0.03 | -0.022 | – | 0.259 | – | – | – | – | -0.048
WARS1 (UniProt G3V5U1) | – | – | -0.233 | – | – | 0.187 | – | – | – | – | 0.01 | -0.158 | – | – | 0.156 | – | – | 0.031 | – | –
UTP20 (UniProt O75691) | -0.082 | – | 0.053 | -0.321 | – | – | – | – | 0.061 | 0.04 | – | – | – | – | -0.172 | 0.081 | – | – | – | 0
XAB2 (UniProt Q9HCS7) | – | – | -0.223 | – | – | – | 0.075 | – | – | – | -0.036 | – | – | 0.14 | -0.138 | – | -0.041 | 0.181 | – | –
TUBA4A (UniProt C9JJQ8) | – | – | – | – | – | 0.004 | – | – | 0.142 | -0.036 | -0.203 | -0.076 | – | – | – | – | – | -0.121 | – | -0.042
UNC119B (UniProt A6NIH7) | 0 | 0.124 | – | 0.316 | 0.031 | 0.001 | 0.472 (active) | 0.005 | -0.012 | 0.454 (active) | 0.113 | 0.08 | 0.028 | 0.014 | – | 0.272 | 0.088 | 0.126 | -0.048 | -0.047
UBE3B (UniProt Q7Z3V4) | – | 0.018 | 0.08 | – | 0.121 | 0.135 | 0.064 | -0.043 | 0.395 | 0.16 | -0.182 | -0.019 | -0.068 | -0.296 | -0.154 | – | 0.001 | 0.239 | -0.102 | -0.188
UBE2D1 (UniProt P51668) | 0.098 | 0.071 | – | 0.068 | 0.057 | 0.023 | 0.01 | -0.096 | 0.022 | -0.162 | – | 0.007 | 0.005 | 0.003 | – | -0.203 | -0.058 | – | 0.028 | 0.117
WDR75 (UniProt Q8IWA0) | – | -0.256 | -0.592 | – | 0.306 | 0.091 | -0.063 | 0.042 | -0.193 | 0.021 | -0.081 | -0.026 | -0.196 | 0.189 | 0.012 | – | 0.178 | 0.197 | 0.058 | 0.402
WDR46, A0A0G2JJL1 | -0.273 | – | -0.741 | -0.011 | – | 0.027 | – | – | 0.279 | 0.114 | -0.153 | 0.054 | – | – | 0.269 | 0.003 | – | 0.325 | 0.005 | -0.353
